According to PubChem BioAssay AID651593 (National Center for Advancing Translational Sciences (NCATS), 2012):
The whole screen tested about 1,100 compounds, of which about 860 (78%) were called active. Inconclusive results (about 19%) are left out. The call rests on the fitted dose curve; in most records, active means well fitted activation curve with a large enough effect; inconclusive means small, poorly fitted or top-dose-only effect; inactive means flat fitted curve, though single readings scatter. The set was probably picked from earlier hits. Some of the results follow.
Potency means the concentration at half of the fitted maximal effect.

Experiment: qHTS of Nrf2 Activators: Hit Validation in Primary Assay; further: nearly all actives have a fitted effect of over 70% in size
Settings: Nrf2/ARE reporter cell assay, activation
Text: Many diseases have some form of oxidative stress injury and ties to inflammation, causing a host of problems for the patient. The antioxidant response element (ARE) plays an important role in alleviating the harmful effects of oxidative stress. The antioxidant response element (ARE) is a transcriptional regulatory element involved in the activation of genes coding for a number of antioxidant proteins and detoxifying enzymes. These enzymes work in concert to protect tissues from oxidative insults and chemical toxicities in human hepatocytes and immune cells. The protective effects of ARE activation are primarily triggered through Nrf2 (NF-E2-related factor) binding to and activating AREs. It is known that Nrf2 controls the production of over 250 antioxidant and detoxification proteins (Hu et al., 2006), thereby protecting tissues by increasing cellular antioxidant content and suppressing inflammatory signaling pathways. The transcription factor Nrf2 is a central link between oxidative chemicals, such as phenolic antioxidants and electrophilic compounds, and the activation of ARE. Nrf2 levels are constitutively low as a consequence of its interaction with Keap1, which targets its degradation (Zipper and Mulcahy, 2002). Electrophiles react with key cysteine residues in Keap1, releasing Nrf2 and allowing its translocation to the nucleus. Once within the nucleus, Nrf2 complexes with coactivators such as p300, and binds to the AREs to induce gene transcription of cytoprotective enzymes, resulting in the prevention of toxicity. Activation of Nrf2 protects tissues by increasing cellular antioxidant content and suppressing inflammatory signaling pathways. Identifying novel and potent Nrf2 activators by using the AREc32 cell line to detect ARE activation by small molecules will lead to the identification and development of probes to study protective pathways in multiple tissues. These specific probes are essential to study the ARE pathway, and eventually to determine whether this pathway does activate genes that could protect against a host of diseases, including cardiovascular diseases, obesity, diabetes, Alzheimer's, and Parkinson's disease.
This project's aim is to identify novel and potent Nrf2 activators by using the AREc32 cell line to detect ARE activation by small molecules, which will lead to the identification and development of probes to study the ARE pathway.
NIH Chemical Genomics Center [NCGC]
NIH Molecular Libraries Probe Centers Network [MLPCN]
Assay Submitter (PI): Curtis Klaassen, University of Kansas Medical Center
Quantification of ARE activation after compound treatment was measured by the Steady-Glo Luciferase (R) assay system (Promega) in AREc32_fluc stable cells. The Steady-Glo reagent acts by cell lysis and generation of a luminescent signal proportional to ARE activation, through the luciferase reporter in the AREc32 stable cell line. AREc32_fluc cells were harvested from T225 flask and resuspended in phenol red free OPTI-MEM medium with 5% FBS. Then 5 microL of 200,000 cells/mL resuspended cells were dispensed into each well of white, solid bottom, 1536-well tissue culture-treated plates using a Multidrop Combi dispenser. After overnight culture at 37 degrees C with 5% CO2, a total of 23 nL of compounds at 5 selected concentrations from the MLSMR/Sytravon or positive control (40 uM stock of CDDO-IM and 2 mM of tBHQ) in DMSO was transferred to each well of the assay plate using a pintool (Kalypsys, San Diego, CA), and the plates were further incubated at 37 degrees C with 5% CO2 for 24 hours. After that, 2 microL of Steady Glo luminescent substrate mix (Promega) was added to each well. The plate was incubated at room temperature for 30 minutes. The plates were measured on a ViewLux plate reader (PerkinElmer) with clear filter.
For `O=C1c2ccccc2-c2cc3ccccc3cc21`, the Potency was 4.61 µM (active). In the case of `O=c1[nH]c(=S)[nH]c(O)c1N=Nc1ccc(S(=O)(=O)N2CCc3ccccc32)cc1`, the Potency is reported as 16.4 µM (active). For `Cc1cc(SCC(=O)N/N=C/c2ccco2)nc2ccccc12`, the Potency was 11.6 µM (active). In the case of `O=C(O)c1ccc([N+](=O)[O-])c([N+](=O)[O-])c1`, the Potency is reported as 5.17 µM (active). With `COc1ccc(Sc2cnn(-c3ccccc3)c(=O)c2Cl)cc1` the Potency was 4.61 µM (active). For `Cn1c(O)c(N=Nc2ccc(S(=O)(=O)N3CCOCC3)cc2)c(=O)n(C)c1=O`, the Potency was 18.4 µM (active). For `Cn1c(=O)oc2cc(NC(=O)CCl)ccc21`, the Potency was 4.61 µM (active). With `CCCCn1c(O)c(C(=O)/C=C/c2ccc3c(c2)OCO3)c(=O)[nH]c1=O` the Potency was 9.2 µM (active). With `O=C(Nc1ccc(Cl)c(Cl)c1)c1ccco1` the Potency was 4.61 µM (active). For `Clc1cccc(/C=N\Nc2nccs2)c1`, the Potency was 2.91 µM (active). With `CCn1c(=O)oc2cc(NC(=O)CCl)ccc21` the Potency was 4.61 µM (active). In the case of `O=C(/C=C/c1ccccc1)c1c(O)n(CCc2ccccc2)c(=O)[nH]c1=O`, the Potency is reported as 3.66 µM (active). In the case of `Fc1cccc(F)c1-c1nc(-c2ccc(Cl)cc2)no1`, the Potency is reported as 3.66 µM (active). In the case of `Clc1ccccc1Nc1ncnc(-n2cccc2)n1`, the Potency is reported as 2.59 µM (active). With `Cc1cccc(C(=O)Nc2nnc(SCC(=O)NCc3ccco3)s2)c1` the Potency was 8.2 µM (active).
